Results from PubChem BioAssay (Tox21).
Several values for one entry are separate records, joined by “and”; a condition that tells them apart may be missing. Identical values can stand only once. Inconclusive results are not listed. The source holds several records for some structures; these can differ, active in one and inactive in another. Activity calls are given as the source filed them. Unless noted, calls follow the shape of the dose curve; as a rule, active = well fitted curve in the direction sought with a large enough effect in the repeat runs; inconclusive = weak or mixed curves; inactive = no such curve, though single readings can be large; an effect the other way counts as inactive or inconclusive.

Key:
[1] = qHTS assay to identify small molecule agonists of the peroxisome proliferator-activated receptor delta (PPARd) signaling pathway - cell viability counter screen (AID 743211); also: nearly all actives have a fitted effect of over 55% in size; also: potency is read from the fitted curve at half-maximal effect
Method in brief: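 Tox21 library compounds, delivered in DMSO, were incubated 17 h with PPARd-bla HEK293H cells; cytotoxicity was taken from CellTiter-Glo luminescence read 30 min after reagent addition.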

[2] = molecular target: Peroxisome proliferator-activated receptor delta (Homo sapiens) (UniProt Q03181); assay: qHTS assay to identify small molecule agonists of the peroxisome proliferator-activated receptor delta (PPARd) signaling pathway (AID 743212; calls by dose curve)
Sequence of Peroxisome proliferator-activated receptor delta (Homo sapiens) (Q03181 whole entry, looked up): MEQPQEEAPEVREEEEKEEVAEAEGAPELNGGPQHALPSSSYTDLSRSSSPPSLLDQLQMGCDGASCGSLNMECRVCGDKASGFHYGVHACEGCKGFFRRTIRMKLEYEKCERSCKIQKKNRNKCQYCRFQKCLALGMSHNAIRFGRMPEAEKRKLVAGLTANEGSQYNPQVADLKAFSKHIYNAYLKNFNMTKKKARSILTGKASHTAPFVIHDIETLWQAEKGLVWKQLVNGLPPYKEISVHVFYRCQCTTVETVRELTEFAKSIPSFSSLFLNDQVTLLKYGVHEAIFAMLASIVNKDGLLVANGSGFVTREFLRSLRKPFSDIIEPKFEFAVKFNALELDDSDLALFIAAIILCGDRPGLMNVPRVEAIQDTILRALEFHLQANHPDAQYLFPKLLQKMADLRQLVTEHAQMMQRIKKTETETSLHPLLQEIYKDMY
Method in brief: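 HEK293H UAS-bla reporter cells, human PPARd system; compounds delivered in DMSO after 5 h plating, then at 37 C. Beta-lactamase FRET read, 2 h RT substrate step.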

[3] = molecular target: Peroxisome proliferator-activated receptor delta (Homo sapiens) (UniProt Q03181); assay: qHTS assay to identify small molecule antagonists of the peroxisome proliferator-activated receptor delta (PPARd) signaling pathway (AID 743215; active = well fitted inhibition curve with a large enough effect in the signal ratio in the repeat runs, not every such curve was filed as active; the % refers to the signal ratio;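 also: cells stimulated with agonist L165041 at 300 nM final during compound exposure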; also: potency is read from the fitted curve at half-maximal effect)
Method in brief: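 Antagonist-mode beta-lactamase reporter screen: HEK293H cells with UAS-bla under PPARd control, stimulated by 300 nM L165041 (final) alongside test compound for 17 h at 37 C, then FRET fluorescence after 2 h substrate incubation.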

[4] = qHTS assay to identify small molecule agonists of the farnesoid-X-receptor (FXR) signaling pathway - cell viability counter screen (AID 743218); also: nearly all actives have a fitted effect of over 45% in size; also: potency is read from the fitted curve at half-maximal effect
Method in brief: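 In GeneBLAzer FXR-UAS-bla HEK 293T cells, compounds act for 16 h at 37 C. Cell viability is then scored in the reporter wells by CellTiter-Glo, 30 min at RT, luminescence.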

[5] = molecular target: Bile acid receptor (Homo sapiens) (UniProt Q96RI1); assay: qHTS assay to identify small molecule agonists of the farnesoid-X-receptor (FXR) signaling pathway (AID 743220; active = well fitted activation curve with a large enough effect in the signal ratio in the repeat runs, not every such curve was filed as active; the % refers to the signal ratio)
Sequence of Bile acid receptor (Homo sapiens) (Q96RI1 whole entry, looked up): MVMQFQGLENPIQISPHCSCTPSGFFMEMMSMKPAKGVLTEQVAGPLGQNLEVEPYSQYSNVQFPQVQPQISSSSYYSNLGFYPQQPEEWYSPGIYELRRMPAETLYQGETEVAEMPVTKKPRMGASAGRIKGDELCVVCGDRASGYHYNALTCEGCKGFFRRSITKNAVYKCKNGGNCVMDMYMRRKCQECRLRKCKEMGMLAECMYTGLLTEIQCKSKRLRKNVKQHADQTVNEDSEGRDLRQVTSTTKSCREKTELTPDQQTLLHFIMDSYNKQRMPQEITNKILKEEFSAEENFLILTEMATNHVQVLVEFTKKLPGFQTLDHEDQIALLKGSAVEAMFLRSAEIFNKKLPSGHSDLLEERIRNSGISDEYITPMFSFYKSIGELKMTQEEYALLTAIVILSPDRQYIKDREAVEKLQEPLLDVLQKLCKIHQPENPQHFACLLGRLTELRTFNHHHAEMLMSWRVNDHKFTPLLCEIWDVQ
Method in brief: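 Beta-lactamase reporter under UAS control in GeneBLAzer FXR HEK 293T cells (5000/well) measured with LiveBLAzer FRET substrate after 2 h at room temperature. Compound exposure lasted 16 h at 37C.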

[6] = qHTS assay to identify small molecule antagonists of the farnesoid-X-receptor (FXR) signaling pathway - cell viability counter screen (AID 743221; active = well fitted cell-killing curve with a large enough effect in the repeat runs, not every such curve was filed as active; also: nearly all actives have a fitted effect of over 50% in size; also: potency is read from the fitted curve at half-maximal effect)
Method in brief: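 Cytotoxicity is taken from ATP luminescence (CellTiter-Glo, 30 min, room temperature) in FXR-bla HEK 293T cells previously incubated 16 h at 37 C with compound and chenodeoxycholic acid at 50 uM final.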

[7] = molecular target: Vitamin D3 receptor (Homo sapiens) (UniProt P11473); assay: qHTS assay to identify small molecule agonists of the vitamin D receptor (VDR) signaling pathway (AID 743222; calls by dose curve)
Sequence of Vitamin D3 receptor (Homo sapiens) (P11473 whole entry, looked up): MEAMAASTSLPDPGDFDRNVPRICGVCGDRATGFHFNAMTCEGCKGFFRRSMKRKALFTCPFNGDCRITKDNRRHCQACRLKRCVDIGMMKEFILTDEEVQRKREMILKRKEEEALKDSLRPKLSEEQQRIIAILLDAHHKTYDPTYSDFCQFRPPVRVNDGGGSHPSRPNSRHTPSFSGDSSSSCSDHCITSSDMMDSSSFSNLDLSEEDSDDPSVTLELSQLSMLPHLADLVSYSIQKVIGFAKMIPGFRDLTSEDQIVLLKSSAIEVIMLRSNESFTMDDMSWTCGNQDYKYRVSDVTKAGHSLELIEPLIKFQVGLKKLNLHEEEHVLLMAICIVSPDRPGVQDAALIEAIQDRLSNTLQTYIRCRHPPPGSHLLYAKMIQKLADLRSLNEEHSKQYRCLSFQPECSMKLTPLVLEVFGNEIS
Method in brief: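 Agonist activity measured in VDR-bla reporter cells. Exposure 16 h, 37C, 5% CO2; detection by B/G FRET substrate, 2 h RT.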

[8] = qHTS assay to identify small molecule antagonists of the peroxisome proliferator-activated receptor delta (PPARd) signaling pathway - cell viability counter screen (AID 743213); also: nearly all actives have a fitted effect of over 50% in size; also: potency is read from the fitted curve at half-maximal effect
Method in brief: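 Luminescence from CellTiter-Glo, added after the bla read and incubated 30 min at room temperature, gives viability of HEK293H PPARd-bla cells exposed to compounds for 17 h at 37 C with 300 nM L165041.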

[9] = molecular target: Bile acid receptor (Homo sapiens) (UniProt Q96RI1); assay: qHTS assay to identify small molecule antagonists of the farnesoid-X-receptor (FXR) signaling pathway (AID 743217; active = well fitted inhibition curve with a large enough effect in the signal ratio in the repeat runs, not every such curve was filed as active; the % refers to the signal ratio; also: potency is read from the fitted curve at half-maximal effect)
Method in brief: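 Beta-lactamase reporter under UAS control in HEK 293T cells; compound exposure 16 h at 37 °C in the presence of chenodeoxycholic acid (50 uM final); signal from B/G FRET substrate after 2 h at room temperature.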

[10] = molecular target: Vitamin D3 receptor (Homo sapiens) (UniProt P11473); assay: qHTS assay to identify small molecule antagonists of the vitamin D receptor (VDR) signaling pathway (AID 743223; active = well fitted inhibition curve with a large enough effect in the signal ratio in the repeat runs, not every such curve was filed as active; the % refers to the signal ratio; also: potency is read from the fitted curve at half-maximal effect)
Method in brief: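 Quantitative HTS in VDR-bla reporter cells stimulated with 1alpha,25-dihydroxyvitamin D3, 3 nM final. Compound exposure 16 h, 37C, 5% CO2. Read-out: beta-lactamase FRET substrate fluorescence, 2 h RT.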

Measured: Potency

C[C@]12CC[C@H]3C(=CCc4cc(O)ccc43)[C@@H]1CCC2=O
not listed: [8] | [9] | [10]
inactive: all other assays above

S=P(N1CC1)(N1CC1)N1CC1
inactive: [1] | [2] | [5] | [6]

CCCCC(CC)COC(=O)c1ccc(O)cc1 (stereo not given)
inactive: [2] | [5] | [7]
active: [1] 38.8 µM | [8] 34.5 µM and 38.9 µM | [6] 48.8 µM

CC(CN(C)C)CN1c2ccccc2CCc2ccccc21 (stereo not given)
inactive: [3] | [9] | [5] | [10]
active: [1] 26.6 µM | [8] 29.8 µM | [4] 8.41 µM

O=C1NC2CCCCN2C12CCN(CCCN1c3ccccc3CCc3ccc(Cl)cc31)CC2 (stereo not given)
active: [1] 29.8 µM | [8] 26.6 µM | [3] 29.8 µM | [4] 23.7 µM | [6] 29.8 µM
inactive: [5] | [7]

CCCCCCOc1ccc(O)cc1
inactive: [1] | [2] | [3] | [4] | [6]

c1ccc(Nc2cccc3ccccc23)cc1
inactive: [1] | [8] | [3] | [4] | [6] | [10]

Cc1c(C(=O)O)cccc1[N+](=O)[O-]
not listed: [3] | [7] | [8]
inactive: all other assays above

CCCCCCCC/C=C/CCCOC(C)=O
not listed: [3] | [8]
inactive: all other assays above

CC=O
active: [1] 45.7 µM | [8] 40.7 µM | [4] 45.7 µM | [6] 64.5 µM

CN1[C@@H]2CC[C@H]1CC(OC(=O)C(CO)c1ccccc1)C2 (stereo not given in full)
inactive: [1] | [8] | [4] | [6]

CCCOc1sc(C(=O)N2CCC(c3cc(CN)ccc3F)CC2)c(C)c1Br
active: [1] 15.9 µM | [8] 17.9 µM | [4] 25.2 µM | [6] 50.4 µM

O=C(O)CCn1c2c(c3ccccc31)C[C@H](NS(=O)(=O)c1ccc(F)cc1)CC2
inactive: [1] | [8] | [4] | [6]

COCC(=O)O[C@]1(CCN(C)CCCc2nc3ccccc3[nH]2)CCc2cc(F)ccc2[C@@H]1C(C)C
inactive: [5]
active: [1] 11.9 µM | [8] 16.8 µM | [4] 11.9 µM | [6] 23.7 µM

CCCCCCCC/C=C\CCCCCCCC(=O)N(C)CC(=O)O
active: [1] 38.9 µM | [8] 12.3 µM | [4] 38.9 µM | [6] 54.9 µM

COc1cc(C=C2CCC/C(=C\c3ccc(O)c(OC)c3)C2=O)ccc1O
active: [1] 29.8 µM | [8] 33.5 µM | [4] 21.1 µM | [6] 23.7 µM

CC(C)(c1cc(Br)c(OCCO)c(Br)c1)c1cc(Br)c(OCCO)c(Br)c1
inactive: [5]
active: [1] 15.1 µM | [8] 42.7 µM | [4] 19.1 µM

CC(NCCC(c1ccccc1)c1ccccc1)c1ccccc1 (stereo not given)
inactive: [5] | [6]
active: [1] 29.8 µM | [8] 8.41 µM | [4] 23.7 µM

CCCCCCCCCCCCOC(=O)c1cc(O)c(O)c(O)c1
active: [1] 34.5 µM and 43.6 µM | [8] 34.5 µM and 54.9 µM | [9] 54.9 µM | [4] 43.5 µM | [6] 38.7 µM and 19.5 µM

Nc1ccc2cc3ccc(N)cc3nc2c1
3.89 µM (active) and inactive: [4]
inactive: [1] | [8] | [6]

CC(=O)Nc1ccc(O)cc1
inactive: [1] | [8] | [4] | [6]

O=C1c2c(O)ccc([N+](=O)[O-])c2C(=O)c2c([N+](=O)[O-])ccc(O)c21
active: [1] 12.2 µM | [8] 13.7 µM | [4] 54.4 µM | [6] 43.2 µM

C[C@H]1O[C@@H](O[C@H]2[C@@H](O)C[C@H](O[C@H]3[C@@H](O)C[C@H](O[C@H]4CC[C@@]5(C)[C@H](CC[C@@H]6[C@@H]5C[C@@H](O)[C@]5(C)[C@@H](C7=CC(=O)OC7)CC[C@]65O)C4)O[C@@H]3C)O[C@@H]2C)C[C@H](O)[C@@H]1O
inactive: [5]
active: [1] 0.0385 µM | [8] 24.6 nM and 13.6 nM | [4] 24.6 nM and 12.2 nM

CCCCCCCCCCOCC(O)CN (stereo not given)
active: [1] 26.6 µM | [8] 29.8 µM | [4] 33.5 µM

CC1=C(/C=C/C(C)=C/C=C/C(C)=C/C(=O)Nc2ccc(O)cc2)C(C)(C)CCC1
active: [1] 3.56 µM and 4.73 µM | [8] 12.6 µM and 7.5 µM | [4] 44.8 µM and 11.9 µM | [6] 56.4 µM and 26.6 µM

CCN=C1C=CC(=C(c2ccc(N(CC)CC)cc2)c2ccc(N(CC)CC)cc2)c2ccccc21
active: [1] 3.87 µM | [8] 12.2 µM | [4] 6.88 µM | [6] 13.7 µM

CNCC[C@H](Oc1cccc2ccccc12)c1cccs1
active: [1] 6.68 µM | [8] 5.31 µM | [4] 6.68 µM | [6] 11.9 µM

Oc1c(Br)cc(Br)c2cccnc12
inactive: [4] | [6]
active: [1] 2.98 µM | [8] 3.35 µM

Cc1cccc(C)c1NC(=O)CN1CCN(CCCC(c2ccc(F)cc2)c2ccc(F)cc2)CC1
inactive: [5]
active: [1] 18.8 µM | [8] 21.1 µM | [4] 26.6 µM | [6] 29.8 µM

O=C(O)CCCCCCC(=O)O
inactive: [1] | [8] | [9] | [4] | [6] | [10]

CCOC(=O)N1CCC(=C2c3ccc(Cl)cc3CCc3cccnc32)CC1
active: [1] 27.5 µM and 29.8 µM | [8] 43.6 µM | [4] 21.9 µM
inactive: [5]

Cc1c(-c2ccc(O)cc2)n(Cc2ccc(OCCN3CCCCCC3)cc2)c2ccc(O)cc12
active: [1] 26.6 µM | [8] 26.6 µM | [4] 29.8 µM | [6] 29.8 µM

CN(C)CCCN1c2ccccc2CCc2ccccc21
active: [1] 30.9 µM | [8] 24.5 µM and 26.6 µM
19.5 µM (active) and inactive: [4]
inactive: [6]

O=C(Nc1ccc(Cl)c(Cl)c1)c1cc(Cl)cc(Cl)c1O
active: [1] 5.49 µM | [8] 11 µM | [4] 3.89 µM | [6] 13.8 µM

O=C1NCCN1CCN1CCC(c2cn(-c3ccc(F)cc3)c3ccc(Cl)cc23)CC1
active: [1] 23.7 µM | [8] 23.7 µM | [4] 23.7 µM | [6] 33.5 µM

O=C1NCN(c2ccccc2)C12CCN(CCCC(c1ccc(F)cc1)c1ccc(F)cc1)CC2
active: [1] 21.1 µM | [8] 21.1 µM | [4] 26.6 µM | [6] 33.5 µM

Clc1ccc(C(Cn2ccnc2)OCc2ccsc2Cl)c(Cl)c1 (stereo not given)
active: [1] 29.8 µM | [4] 18.8 µM
inactive: [8]

COC(=O)C1=C(C)NC(C)=C(C(=O)OCCCN2CCC(c3ccccc3)(c3ccccc3)CC2)C1c1cccc([N+](=O)[O-])c1 (stereo not given)
active: [1] 10.6 µM | [8] 11.9 µM | [4] 11.9 µM | [6] 26.6 µM

NC1(c2ccc(-c3nc4ccn5c(=O)[nH]nc5c4cc3-c3ccccc3)cc2)CCC1
active: [1] 26.6 µM | [8] 15 µM | [4] 26.6 µM | [6] 33.5 µM

C=CC(=O)OCCOCC(CC)(COCCOC(=O)C=C)COCCOC(=O)C=C
active: [1] 51 µM | [8] 36.1 µM | [4] 51 µM | [6] 51 µM

O=C1C=CC(=O)N1c1ccccc1
active: [1] 15.5 µM | [8] 15.5 µM | [9] 54.9 µM | [4] 49 µM | [10] 12.3 µM

O=C1c2c(O)ccc(O)c2C(=O)c2c(NCCNCCO)ccc(NCCNCCO)c21
inactive: [8] | [5] | [6]
active: [1] 29.8 µM | [9] 26.6 µM

CN1[C@@H]2CC[C@@H]1CC(OC(=O)C(CO)c1ccccc1)C2 (stereo not given in full)
inactive: [1] | [8] | [4] | [6]

CC(C)(C)c1cc(/C=C2\SC(=N)NC2=O)cc(C(C)(C)C)c1O
active: [1] 21.9 µM | [8] 54.9 µM | [4] 43.6 µM

CCCCCCCCCCCCN(CCO)CCO
active: [1] 38.7 µM | [8] 48.8 µM | [4] 54.7 µM

Cc1oc(-c2ccccc2)nc1CCOc1ccc(C[C@H](Nc2ccccc2C(=O)c2ccccc2)C(=O)O)cc1
active: [1] 34.7 µM | [8] 21.9 µM | [4] 34.7 µM

COC(=O)CC#N
inactive: [1] | [8] | [4] | [6]

C[C@@H]1CC[C@H]2C(C)(C)[C@H]3C[C@@]12CC[C@@]3(C)O
inactive: [2] | [8] | [3] | [9] | [5] | [6]

Cc1ccc(-n2[nH]c(C)c(N=Nc3cccc(-c4cccc(C(=O)O)c4)c3O)c2=O)cc1C
active: [1] 26.6 µM
inactive: [8] | [5] | [6]

CCCCCCCCCCCCCC[n+]1ccccc1
active: [1] 24.5 µM | [8] 24.5 µM | [6] 54.9 µM | [10] 43.6 µM

CCC(C)(C)c1cc(O)c(C(C)(C)CC)cc1O
inactive: [2] | [8] | [3] | [6] | [7]

C=C(c1ccc(C(=O)O)cc1)c1cc2c(cc1C)C(C)(C)CCC2(C)C
inactive: [6] | [7]
active: [1] 61.6 µM | [8] 21.9 µM and 29.8 µM | [4] 24.5 µM

C=C1C(C)(C)[C@@]2(Cl)C(Cl)[C@]1(Cl)C(Cl)(Cl)C2(Cl)Cl (stereo not given in full)
active: [1] 38.2 µM | [4] 53.9 µM
inactive: [8] | [7]
